ClpP mod – qHTS Assay for Activators of ClpP; AID 651965, 2013; purified B. subtilis ClpP, FRET peptide cleavage, 20 min; Potency, µM (top dose mostly 57.5 µM), inactives show top-dose activity change, negative = active; 340,000 compounds, 1.9% hits; ATP-dependent Clp protease proteolytic subunit (Bacillus subtilis (strain 168)), P80244; active means well fitted falling curve with a large enough effect; inconclusive means small, poorly fitted or top-dose-only effect; inactive means no such curve, though single readings can be large or run the other way; further: the source files actives as falling curves though it sought activators and does not explain the sign; nearly all actives have a fitted effect of over 65% in size
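ClpP 10 microg/mL final, pH 8 Tris/KCl buffer with BSA, glycerol, Tween-20; compound pinned in; FRET-FV substrate; RT 20 min; Ex320/Em430; ΔFRET vs ADEP 5.8 microM, DMSO, no enzyme.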
Rango dissoc inh – qHTS Assay for Inhibitors of RanGTP induced Rango (Ran-regulated importin-beta cargo) - Importin beta complex dissociation; Snurportin-1 (Homo sapiens) + GTP-binding nuclear protein Ran (Homo sapiens) + Importin …; Biochemical FRET Rango-importin beta, RanGTP-induced dissociation; Potency, µM (titrated, usually from 46.1 µM), inactives show at the highest dose activity change, negative = inhibition; 340,000 compounds, 0.071% hits; calls by dose curve; further: % of control where 0% means no effect; nearly all actives have a fitted effect of over 45% in size
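FRET read at 45 min, room temperature: inhibitors block the CFP/YFP signal rise when RanGTP (0.6 uM Ran, 2 mM GTP, 0.2 uM RCC1) frees Rango (0.1 uM) from importin beta (0.25 uM). Pre-read after 5 min compound exposure flags interference.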
TDP1 block – qHTS Assay for Inhibitors of Tyrosyl-DNA Phosphodiesterase (TDP1). Tyrosyl-DNA phosphodiesterase 1 (Homo sapiens), Q9NUW8. recombinant TDP1, AlphaScreen DNA substrate cleavage. Potency, µM (series often up to 130 µM), for the others: at the highest dose activity change, negative = inhibition, hits mostly inhibitors. 350,000 compounds, 0.28% hits. AID 485290, 2010; further: on the % scale 0 is the no-effect control and ±100 the full control effect; nearly all actives have a fitted effect of over 40% in size
Target sequence (Q9NUW8 whole entry, looked up): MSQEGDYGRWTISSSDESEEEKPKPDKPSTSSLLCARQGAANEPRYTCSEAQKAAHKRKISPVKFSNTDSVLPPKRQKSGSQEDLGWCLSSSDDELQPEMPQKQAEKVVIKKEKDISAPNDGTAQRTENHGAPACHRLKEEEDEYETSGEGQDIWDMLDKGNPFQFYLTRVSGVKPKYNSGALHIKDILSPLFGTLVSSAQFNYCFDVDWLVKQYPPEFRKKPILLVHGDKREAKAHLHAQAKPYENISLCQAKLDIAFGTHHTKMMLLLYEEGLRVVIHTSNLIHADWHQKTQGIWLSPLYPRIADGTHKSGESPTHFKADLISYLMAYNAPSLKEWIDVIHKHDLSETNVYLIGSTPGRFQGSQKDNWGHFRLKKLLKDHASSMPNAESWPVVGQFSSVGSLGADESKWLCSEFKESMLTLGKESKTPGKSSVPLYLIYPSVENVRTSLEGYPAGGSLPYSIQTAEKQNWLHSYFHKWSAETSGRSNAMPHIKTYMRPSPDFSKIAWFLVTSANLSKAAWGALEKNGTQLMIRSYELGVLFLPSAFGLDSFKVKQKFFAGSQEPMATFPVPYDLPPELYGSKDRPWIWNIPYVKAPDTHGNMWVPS
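AlphaScreen read-out: signal falls as enzyme removes the 3' tyrosine-FITC from a 5'-biotinylated DNA oligo (15 nM, 5 min, RT). Enzyme was E. coli-made recombinant Tdp1 at 1 nM, exposed to compound for 15 min beforehand; beads 10 ug/ml, 10 min.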
TSG101-PTAP inh – qHTS Assay for Iinhibitors of HIV-1 Budding by Blocking the Interaction of PTAP/TSG101 | Tumor susceptibility gene 101 protein (Homo sapiens), Q99816 | Fluorescence polarization, FITC-PTAP peptide / Tsg101 binding | Potency, µM (doses to about 115 µM), for inactives: at the top dose activity change, negative = inhibition, most hits filed as inhibitors | 340,000 tested, under 10 active; active means well fitted inhibition curve with a large enough effect in the main read-out, with a control signal flat, not every such curve was filed as active; inconclusive means small, poorly fitted or top-dose-only effect, or effect the other way, or a change in a side signal; inactive means no such curve, though single readings can be large or run the other way; further: % of control where 0% means no effect
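Compounds were pin-transferred onto Tsg101 binding domain (10 uM final) in HEPES pH 7.5 buffer, then FITC-PTAP peptide was added at 50 nM final. After 20 min at RT, polarization reported peptide displacement across a qHTS concentration series.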
ALOX12 inh – Primary qHTS assay for inhibitors of human arachidonate 12S-lipoxygenase (ALOX12): Round 2; AID 1671190, 2021; Potency, µM (top dose mostly 108 µM), without a hit: at the highest dose activity change, negative = inhibition, most hits filed as inhibitors; Polyunsaturated fatty acid lipoxygenase ALOX12 (Homo sapiens), P18054; 580,000 compounds, 1.1% hits; purified 12hLO, xylenol orange hydroperoxide absorbance; further: on the % scale 0 is the no-effect control and ±100 the full control effect
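Purified human 12hLO at 150 nM in 25 mM Hepes, 0.01% Triton X-100, pH 7.0, preincubated 15 min at room temperature with compound. Reaction started with 40 uM arachidonic acid, 30 min at room temperature. Hydroperoxide measured by Fe-xylenol orange, 573/405 nm absorbance ratio.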
Rango complex inh – qHTS Assay for Inhibitors of Rango (Ran-regulated importin-beta cargo) - Importin beta complex formation | Rango CFP/YFP FRET sensor + importin beta, 45 min | Potency, µM (doses to about 92.2 µM), for the others: at the top dose inhibition of complex formation | 340,000 compounds, 0.031% hits | AID 540263, 2011; calls by dose curve;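 further: 0% = DMSO wells and 100% = buffer wells lacking importin beta; nearly all actives have a fitted effect of over 15% in size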
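FRET biosensor Rango (snurportin 1 IBB between N-terminal EYFP and C-terminal Cerulean), 50 nM in PBS/1 mM DTT/0.02% Tween-20/0.1% BSA, preincubated 5 min RT with compound; 0.125 microM importin beta added, 45 min RT, CFP/YFP FRET ratio read.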
Active calls of the source: *; ? = inconclusive; / = no result shown; ! = not confirmed by another sample; [ ] = remark or other dose. Shown are actives, neighbours in structure and some others; about 2.4% of the full set was active somewhere. Unless noted, the call rests on the fitted dose curve; in most records, active means well fitted curve in the direction sought with a large enough effect; inconclusive means small, poorly fitted or top-dose-only effect, or another doubt; inactive means no such curve, though single readings can be large; an effect the other way counts as inactive or inconclusive. Potency means the concentration at half of the fitted maximal effect.

SMILES	ClpP mod	Rango dissoc inh	TDP1 block	TSG101-PTAP inh	ALOX12 inh	Rango complex inh
CC(C)OCCCNC(=O)Cn1c(-c2cccs2)cc2cc(F)ccc21	4%	/	-4%	/	-16%	/
O=C1CCN(C(=O)COc2ccccc2)CCCCCCN1	/	/	/	/	24%	/
CNC(=S)N(Cc1cccs1)Cc1cc2cc(OC)c(OC)cc2[nH]c1=O	25µM*	19%	8%	0%	-10%	-6%
NC(=O)[C@H](Cc1cccs1)NC(=O)[C@@]1(O)C[C@@H](O)[C@H](O)[C@@H](NC(=O)c2ccc(F)c(Cl)c2)C1	/	/	/	/	64%	/
CC(C)(C)c1ccc(C(=O)N2CCCC(O)(CN3CCCC3)C2)cc1 (stereo not drawn)	/	/	/	/	63%	/
CC(C)(C)c1ccc(C(=O)NC(=S)Nc2nc3c(s2)CCCC3)cc1	/	-9%	7%	-7%	45µM*	-2%
O=C1NC(c2ccncc2)Nc2ccccc21 (stereo not drawn)	?	-15%	1%	-10%	0%	-1%
COc1ccc(C2Nc3ccccc3C(=O)N2c2ccccc2)cc1Cn1cc([N+](=O)[O-])cn1 (stereo not drawn)	/	0%	5%	-2%	-10%	?
COc1ccccc1CNCC(c1ccccc1)c1ccccc1	/	/	5%[0.0935 µM]	/	2.5µM*	/
CCC(c1ccc(O)c(O)c1)C(CC)c1ccc(O)c(O)c1 (stereo not drawn)	/	-5%	/	-4%	/	3%
CC(C)c1ccc(/C=C/C(=O)NCCC2=CCCCC2)cc1	-1%	0%	-1%	-1%	40µM*	1%
Cc1noc(C)c1-c1cc(NC2CC2)ncn1	/	/	40µM*	/	?	/
Cn1c[n+]([O-])c2ccccc21	/	/	/	/	-19%	/
O=C1CC(c2ccccc2)N(C(=O)CNC(=O)NCCc2ccccc2)CCCCCN1 (stereo not drawn)	/	/	/	/	2%	/
Cc1cc(N2CCCC2)nc2ccc(NC(=S)NCCCN3CCC(C)CC3)cc12	/	15µM*	3%	-2%	-17%	3%
O=C(CSc1nc(-c2ccccc2)nc2c1Cc1ccccc1O2)Nc1ccc(C(=O)O)cc1	/	?	4.5µM*	-10%	-5%	?
CN(C)c1ccc(C(=O)N2CCC(Cc3noc(-c4ccccc4)n3)C2)cc1 (stereo not drawn)	/	/	/	/	-5%	/
C/C(=C\C(=S)Nc1ccccc1)Nc1cccc2ccccc12	?	-5%	12%	0%	?	-4%
O=C1OC(c2ccccc2)(c2ccccc2)c2ccccc21	/	-9%	/	0%	-8%	1%
CN(C)S(=O)(=O)c1cccc(C(=O)NCC2(N3CCOCC3)CCCCC2)c1	0%	-4%	1%	-3%	0%	0%
CCCc1ccc(CN2CCCC(CCOC)(C(=O)O)C2)o1 (stereo not drawn)	/	/	/	/	34%	/
N#Cc1c(NC2CCCCC2)nc(-c2ccco2)c2c1CCCC2	7.1µM*	?	-2%	-2%	/	?
OC[C@@H]1O[C@H](CNCc2ccc(F)cc2)[C@H](N2CCOCC2)[C@@H]1O	/	/	/	/	28µM*	/
O=C(Cn1cnnn1)N1CCC2(CCCNC2=O)C1 (stereo not drawn)	/	/	/	/	2%	/
Cc1cc(C)cc(C(=O)NC2CCCN(c3cc(-c4ccc(F)cc4)[nH]n3)C2)c1 (stereo not drawn)	/	/	/	/	11%	/
SMILES	ClpP mod	Rango dissoc inh	TDP1 block	TSG101-PTAP inh	ALOX12 inh	Rango complex inh
CCN(CC)CCN1C(=O)c2ccccc2NC1c1ccc(C)cc1 (stereo not drawn)	32µM*	-10%	-2%	-4%	13%	-6%
Cc1cc(/C=C/c2nc3c(ccc4ccccc43)s2)cc(C)c1O	/	/	/	/	6.3µM*	/
CCCCCCC(=O)Nc1c2c(nc3ccccc13)N(C)CC2	28µM*	-10%	2%	-3%	23%	5%
O=C(Cc1ccc(F)cc1)N1CCC2(CC1)N=C(c1ccccc1)NO2	/	/	/	/	38%	/
Cc1ccc(C(=O)N2CCC3(CCC(=O)N(Cc4ccccc4)CC3)CC2)s1	/	/	/	/	5%	/
Cc1cccc(C)c1NC(=O)CN1C(=O)S/C(=C\c2cccn2-c2cccc(C(=O)O)c2)C1=O	28µM*	?	/	-5%	-26%	?
O=C(CCn1ccc(=O)[nH]c1=O)N1CCC(c2[nH]ncc2-c2ccccc2)CC1	/	/	/	/	-25%	/
Cc1ccc(C(=O)/C=C/c2ccco2)c(O)c1	1%	-11%	8%	-8%	?	-3%
O=C(NC[C@H]1COCc2nc3ccccc3n21)c1cnccn1	/	/	/	/	-17%[176 µM]	/
COC(=O)C1=CN(Cc2ccccc2)C=C(C(=O)OC)C1c1ccc(OC)c(OC)c1	-19%	13µM*	/	-4%	7%	?
Fc1cc(Br)ccc1NC(=S)NCc1cccs1	/	/	/	/	25µM*	/
O=C(CSCc1ccc(Cl)cc1)N/N=C/c1ccc(OCC(=O)Nc2ccccc2)cc1	-4%	-3%	-3%	-7%	-2%	-2%
Cc1ccccc1C1=C/C(=C(\SS/C(C(=O)c2ccc(OCC(=O)O)c(Cl)c2Cl)=C2\C=C(c3ccccc3C)SS2)C(=O)c2ccc(OCC(=O)O)c(Cl)c2Cl)SS1	2%	1%	/	-6%	5.6µM*	6%
O=C(Nc1nnc(CSCc2ccc(Cl)cc2)s1)c1cccc([N+](=O)[O-])c1	25µM*	10%	2%	-6%	-2%	0%
O=C(NCCCn1ccnc1)c1ccccc1NS(=O)(=O)c1ccc(F)c(F)c1	-6%	0%	-5%	-1%	20%	-2%
CCOC(=O)c1oc2cc(OC(=O)c3ccccc3OC)ccc2c(=O)c1-c1ccccc1OC	/	/	/	/	-26%	/
Cc1noc(C)c1CN1C[C@@H]2[C@H](C1)N(CCOc1ccccc1)C(=O)C(C)(C)[S+]2(=O)[O-]	/	/	/	/	-2%	/
COC(=O)[C@@H]1Cc2ncn(C)c2CN1C(=O)c1cccs1	/	/	/	/	-2%[176 µM]	/
CCOc1cc(-c2nc(C3CC(=O)N(c4ccc(Cl)cc4)C3)no2)cc(OCC)c1OCC (stereo not drawn)	/	/	/	/	27%	/
COCCn1c(=NC(=O)c2sc3ccccc3c2Cl)sc2cc(S(N)(=O)=O)ccc21	22µM*	13%	2%	-6%	-1%	3%
